# Screens (PubChem BioAssay)
# Shown are actives, neighbours in structure and some others; about 2.4% of the full set was active somewhere.
# ATXN2 expr inh – ATXN2 expression inhibition. HEK-293 ATXN2-luciferase reporter, luminescence, 24 h. Potency, µM (series often up to 57 µM), inactives show top-dose activity change, negative = inhibition, most hits filed as inhibitors. actives 0.72% (n = 360,000); note: % is set by controls: 0 for no effect and ±100 for the full control effect; nearly all actives have a fitted effect of over 55% in size
#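 ATXN2-luciferase reporter cells (luciferase flanked by upstream and downstream ATXN2 gene portions) were treated 24 h at 37 °C with compounds at up to 57 uM. SteadyGlo luminescence gave expression; GF-AFC fluorescence gave viability.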
# TGFb SMAD3 inh – inhibitors of TGF-b signaling | Potency, µM (series often up to 46.1 µM), inactives show at the highest dose activity, negative = inhibition, most hits filed as inhibitors | HepG2 CAGA-GFP TGF-b/SMAD3 reporter, GFP fluorescence, 18 h; TGF-beta stimulated, 500 pg/mL final | actives 1.2% (n = 410,000); note: % is set by controls: 0 for no effect and ±100 for the full control effect; nearly all actives have a fitted effect of over 65% in size
#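 First, reporter cells (HEPG2 CAGA-GFP) rested 2 h at 37 degrees C. Next, compounds were pinned in and TGF-beta added to 500 pg/mL final. After 18 h, GFP was imaged per cell and summed per well.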
# HepG2 tox – kills HepG2 cells in TGF-b inhibitor counter-screen; HepG2 CAGA-GFP viability, ATP luminescence, 18 h; Potency, µM (titrated, usually from 46.1 µM), for the others: top-dose activity change, negative = cytotoxicity, usual class: cytotoxic; actives 0.76% (n = 410,000); AID 588856
#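 HepG2 CAGA-GFP cells (1000/well, DMEM with 1% FBS) received compound, then TGF-beta at 500 pg/mL final, and were incubated 18 hours at 37 degrees C. Viability was read by CellTiter-Glo luminescence. Media-only wells were set as complete cell-killing and DMSO as no toxicity.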
# ATXN viability – reduces viability in counter-screen for ATXN expression inhibitors | S2 cells (HEK-293 line with an ATXN2-luciferase reporter) viability, CellTiter-Fluor protease fluorescence, 24 h | Potency, µM (highest dose often 56.7 µM), hits mostly cytotoxic | actives 0.49% (n = 400,000); note: nearly all actives have a fitted effect of over 40% in size
# Apoferritin bind – candidate novel general anesthetic via apoferritin binding | Potency, µM (highest dose often 77.5 µM), for inactives: at the top dose activity change, negative = displacement, hits mostly inhibitors | P02791 | apoferritin/1-aminoanthracene competitive binding, fluorescence | AID 485281 | actives 0.074% (n = 350,000); note: % is set by controls: 0 for no effect and ±100 for the full control effect; nearly all actives have a fitted effect of over 20% in size
# Target sequence (P02791 2-175 limits assumed): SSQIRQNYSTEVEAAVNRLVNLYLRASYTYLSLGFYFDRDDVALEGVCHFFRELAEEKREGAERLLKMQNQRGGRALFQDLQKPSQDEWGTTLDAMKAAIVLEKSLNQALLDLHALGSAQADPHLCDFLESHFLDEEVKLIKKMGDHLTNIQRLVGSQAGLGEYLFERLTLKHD
#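 Steps: apoferritin (10 uM) was premixed with half-saturated 1-AMA in PBS, compounds were pin-transferred, plates stood 10 min at room temperature, fluorescence was read at 380/535 nm, and curves were fitted with a Hill equation.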
# Starred values were filed as active, the others as inactive; i = inactive; ? = inconclusive; . = no result given; ! = not active in a repeat; [ ] = another dose, or the depositor's remark. Calls come from the whole dose curve; as a rule, active = well fitted curve in the direction sought with a large enough effect; inconclusive = small, poorly fitted or top-dose-only effect, or another doubt; inactive = no such curve, though single readings can be large; an effect the other way counts as inactive or inconclusive. Potency is the fitted concentration of half-maximal effect.
SMILES,ATXN2 expr inh,TGFb SMAD3 inh,HepG2 tox,ATXN viability,Apoferritin bind
CO[C@@H]1COC(=O)[C@H]2CCCN2C(=O)[C@@H](C)COC(=O)[C@H](COCc2ccccc2)NC(=O)C/C=C\[C@H]1C,.,.,.,.,-6%[15.3 µM]
CCCCCCCCCCOC(=O)Cn1c(COc2ccc(OC)cc2)[n+](C)c2ccccc21,?,10µM*,11µM*!,?,?
CN(C)c1ccc(/C=C2\SC(=O)N(CCc3nnc(N)s3)C2=O)cc1,4µM*,9%,-10%,i,-13%
COCc1cc(CN2CCN(C)CC2)c(O)c2ncccc12,?,0%,-1%,?,-9%
CC(=O)n1cc(N(C(=O)CCl)c2ccc(C)cc2)c2ccccc21,8.9µM*,5.6µM*,5µM*,10µM*,3%
O=C(NCCc1nc2ccccc2n1CCCOc1ccccc1Cl)C1CCCCC1,.,-20%,-14%,.,.
COc1cccc(N2CCN(c3ncnc4c3cnn4-c3ccc(C)cc3C)CC2)c1,7.9µM*,?,-60%,10µM*,2%
CCN(CCCNC(=O)c1cc2c(=O)[nH]c3ccc(C)cc3c2s1)Cc1ccccc1,?,11µM*,13µM*,?,-9%
C[C@H](NC(=O)c1[nH]cnc1C(=O)Nc1ccc(Cl)cc1)C(=O)OC(C)(C)C,-6%,2%,2%,i,8%
CC(=O)c1cccc(NC(=O)c2ccc(Cl)c(S(=O)(=O)N3CCOCC3)c2)c1,-14%,-18%,-8%,?,-10%
O=C1CCSC2(C(=O)N(Cc3ccc(F)cc3)c3ccccc32)N1c1ccccc1 (stereo not drawn),.,?,-48%,.,?
CCC1CCc2nc3sc(C(=O)Nc4ccc(F)cc4F)c(N)c3cc2C1 (stereo not drawn),6%,-11%,-3%,i,6%
Cc1ccc2c(c1)c1c(n2CC(O)CN2CCCCCC2)CCCC1 (stereo not drawn),-29%,-20%,-41%,?,5%
CCN(CC)c1cc(C)c2cc(NC(=O)/C=C/c3ccccc3Cl)ccc2n1,28µM*,?,-81%,.,-13%
O=S1(=O)CCO[C@H]2CCCC[C@@H]2N1Cc1ccccc1,.,-9%,-24%,.,.
Cc1cc(C(=O)CN2C(=O)c3ccccc3S2(=O)=O)c(C)n1C(C)C,5µM*,-1%,-47%,i,.
O=C(CNC(=O)C1COc2ccccc2O1)N/N=C/c1ccc(O)cc1O (stereo not drawn),13µM*,?,-23%,i,?
CC(=O)Nc1ccc(S(=O)(=O)NC2CC2)cc1,-9%,-2%,-46%,i,-4%
Oc1ccc(Cl)cc1C1C=C(c2ccc3c(c2)OCO3)NC(c2ccc(C(F)(F)F)cc2)N1 (stereo not drawn),.,16µM*,-92%,.,.
CCOC(=O)c1[nH]c2c(c1Cc1ccccc1OC)C(=O)CC(c1ccc(OC)cc1)C2 (stereo not drawn),.,6%,-2%,.,44%
COc1cccc(-c2nc(N3CCN(c4ccccc4)CC3)c3ccccc3n2)c1O,5%,2%,-12%,i,-8%
Cc1[nH]c2ccccc2c1C(=O)CNc1ccc(Br)cc1,.,?,-31%,.,.
CCN1CCN(Cc2ccc(NC(=O)c3ccc(C)c(NC(=O)c4ccno4)c3)cc2C(F)(F)F)CC1,-29%,0%,-51%,i,4%
CN1CC[C@@H](c2c(O)cc(O)c3c(=O)cc(-c4ccccc4Cl)oc23)[C@@H](O)C1,0.15µM*,.,.,.,.
CN(CC(=O)Nc1ccccc1)CC(=O)Nc1ccccc1Cl,43%,2%,3%,i,-6%
SMILES,ATXN2 expr inh,TGFb SMAD3 inh,HepG2 tox,ATXN viability,Apoferritin bind
Cc1c(C(=O)NCc2ccco2)cnn1-c1ncc2c(n1)-c1ccccc1CC2,.,.,.,i,.
COc1ccc(C)cc1NC(=O)CSc1nc2ccccc2nc1N1CCOCC1,31%,29%,-5%,i,2%
N#Cc1c(N)n(C2OC(CO)C(O)C2O)c2ncnc(N)c12 (stereo not drawn),0.3µM*,?,-42%,?,.
COC(=O)C(Cc1c[nH]c2ccccc12)NC(=O)COc1ccc(Cl)cc1Cl (stereo not drawn),.,11µM*,-63%,.,9%
CC(C)(C)c1nc2cc(Cl)c([N+](=O)[O-])cc2o1,-32%,7.1µM*,-20%,i,-15%
CC(C)C[C@@H](CO)N(Cc1ccccc1)S(=O)(=O)N(Cc1ccccc1)[C@@H](CO)CC(C)C,?,10µM*,16µM*,?,.
CNS(=O)(=O)c1cccc(C(=O)OCC(=O)c2ccc[nH]2)c1,2%,4%,1%,?,.
Cc1cccc(C(=O)N[C@H]2CC[C@@H](n3cc(C(=O)N4CCCC4)nn3)CC2)c1,.,.,.,i,.
CC(C)(C)C(=O)Nc1ccc(Sc2ccc([N+](=O)[O-])cc2)cc1,?,?,-11%,?,?
COc1ccc(Cc2cc(NCc3ccccc3)c3ncn(C(C)C)c3c2)cc1,-8%,?,11µM*,?,.
O=C(CCl)c1ccc2[nH]c(=O)oc2c1,.,?,10µM*,i,-4%
O=C(CSc1nc(-c2cccs2)cc(C(F)(F)F)n1)Nc1ccccc1Cl,-5%,-16%,8%,i,?
O=C(CCl)N(c1ccccc1)c1ccccc1,?,?,11µM*,.,-16%
Nc1ccc(/C=C/C(=O)c2cccs2)cc1,85%,0%,-9%,.,2%
COC(=O)CC(NC1CCN(c2nc(C)c3cc4c(cc3n2)CCC4)CC1)C(=O)OC (stereo not drawn),.,.,.,i,.
CCCCc1c(-c2ccccc2OC)ncn1CCc1cccc(OC)c1,?,.,.,32µM*,.
